Test results: PubChem BioAssay AID2462 (Broad Institute, 2010)
In all, about 330,000 compounds went through this assay and about 220 (0.067%) were called active.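 How the source made its calls: active means over half of replicate activation scores above 10%, or exactly half above 10 with the replicate mean above 10; inconclusive means replicate mean below 10 yet half the replicates above 10; inactive means over half of replicates below 10.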 What follows is part of a selection rich in actives, with near analogues and random picks from the rest.

Assay: caspase 3/7 activation in MEF A1-2A-BIM cells, primary screen, A1 inhibitor project, cell-based, luminescence, HTS (AID 2462)
Settings: Caspase-Glo 3/7 luminescence, 3 h, hits give high values, percent of clofoctol response, vehicle zero, concentration not given here

Structure (SMILES) | caspase activation
N#CCOc1ccc(C2=NO[C@@H]3[C@@H]4C[C@@H]([C@H]5C(=O)N(c6ccc7c(c6)OCO7)C(=O)[C@@H]45)[C@H]23)cc1 | 0.442% (inactive)
CCCCC(O)(CCCC)C(=O)NN(C(=O)CCl)c1ccccc1 | 0.273% (inactive)
O=C(O)c1cccnc1Sc1ncnc2sc3c(c12)CCC3 | -0.234% (inactive)
O=C(NCc1ccco1)c1ccc([N+](=O)[O-])cc1Cl | 1.19% (inactive)
COC(=O)c1ccc(COc2ccc(/C=N/NC(=O)C(=O)Nc3ccc(OC)cc3)cc2OC)o1 | 0.365% (inactive)
CC(C)C[C@H](NC(=O)N1CC(=O)Nc2ccccc21)C(=O)N[C@H](Cc1ccccc1)C(=O)O | 0.252% (inactive)
O=C(Nc1nnc(C2=COCCO2)o1)c1ccc([N+](=O)[O-])s1 | -4.99% (inactive)
Cc1cc(=O)[nH]c(S)c1C#N | 0.51% (inactive)
Cc1cccc(N2CC(C(=O)Nc3ccccc3N3CCCC3)CC2=O)c1C (configuration not stated) | -0.198% (inactive)
O=C(CSc1nc(Nc2ccccc2)nc(N2CCOCC2)n1)Nc1cc(Cl)ccc1O | 0.376% (inactive)
Cc1ccc(-c2nnc(CN3CCN(C)CC3)o2)cc1 | 0.0366% (inactive)
CCCCc1ccc(NC(=S)N2CCCC(CO)C2)cc1 (configuration not stated) | -0.669% (inactive)
CCOC(=O)/C(=N\Nc1ccccc1[N+](=O)[O-])c1csc(Nc2ccccc2)n1 | -0.494% (inactive)
COc1cc(/C=C/C(=O)OCC(=O)c2ccccc2)cc(OC)c1OC | 0.0945% (inactive)
O=C(O)CC1S/C(=N\N=C/c2ccccc2O)N(c2ccc(O)cc2)C1=O (configuration not stated) | 0.687% (inactive)
CSc1cc(C)[nH]c(=O)n1 | -0.248% (inactive)
O=C1Nc2c(Br)cc(Br)cc2C1(O)N1CCOCC1 (configuration not stated) | -1.16% (inactive)
Cc1ccc(S(=O)(=O)c2c[nH]c3ccc(C)cc3c2=O)cc1 | -2.55% (inactive)
Cc1[nH]n(-c2ccccc2)c(=O)c1/C=N/NC(=O)c1ccoc1C | -3.41% (inactive)

Structure (SMILES) | caspase activation
CCC(C)NC(=O)N[C@@H](CCSC)C(=O)O (some centres not stated) | 0.604% (inactive)
C#CCOCCOCCOCCNc1nc(N2CCN(C(=O)C([C@@H](C)O)n3cc([C@@H](N)CCCCN)nn3)CC2)nc(N2CCN(C(=O)[C@H](CCCCN)n3cc(CN)nn3)CC2)n1 (some centres not stated) | 0.837% (inactive)
Cc1ccc2oc(C(=O)N3CCN(C)C[C@@H]3C(C)C)c(C)c2c1 | -0.346% (inactive)
COC(=O)C(=Nc1ccccc1)/C(C(=O)C(=O)N(C)c1ccccc1)=C(\O)c1ccc(Cl)cc1 | -1% (inactive)
Cc1ccc(C(C[N+](=O)[O-])c2c(C)cc3ccccn23)cc1 (configuration not stated) | 1.62% (inactive)
FC(F)(F)c1ccnc(Oc2ccc(C3=NCCS3)cc2)c1 | -5.34% (inactive)
CC[N+](C)(CC)CCC[n+]1c(-c2ccccc2)c2cc(N)ccc2c2ccc(N)cc21 | 2.85% (inactive)
COc1ccc(-c2n[nH]c3c2CN(C(=O)c2ccc(F)cc2)CC3)cc1 | 1.44% (inactive)
Cc1cc(C)n(S(=O)(=O)c2cccc([N+](=O)[O-])c2)n1 | 0.962% (inactive)
CN(C(=O)c1cccc(NC(=O)C2CCN(C(=O)OC(C)(C)C)CC2)c1)C1CCC1 | 0.788% (inactive)
CC[C@H]1CN2CCc3cc(OC)c(OC)cc3[C@@H]2C[C@@H]1C[C@H]1NCCc2cc(OC)c(OC)cc21 | 7.26% (active)
O=C(NCc1ccccc1)C1=C[C@@H](C2CCCCC2)C[C@@H](OCc2ccc(CO)cc2)O1 | 1.39% (inactive)
Cc1cc(C)nc(NNC2=CC(=O)CC(C)(C)C2)n1 | -0.196% (inactive)
COc1ccc(CNC(=O)CN2CCC(n3nnc4cc(F)ccc43)CC2)cc1 | -0.421% (inactive)
CCOC(=O)CSc1nc(C)cc2c1C(=O)OC2 | 0.711% (inactive)
CSCC[C@H](NC(=O)NCCc1ccc(F)cc1)C(=O)O | 0.319% (inactive)
CN(C(=O)CSc1nnc(N)s1)c1c(N)n(Cc2ccccc2)c(=O)[nH]c1=O | 0.167% (inactive)
CSc1ccc(/C=C2\NC(=O)NC2=O)cc1 | -0.861% (inactive)
O=C(NNC(=O)c1cccc(S(=O)(=O)Nc2ccc(Cl)cc2)c1)c1ccc(=O)[nH]c1 | -1.36% (inactive)

Structure (SMILES) | caspase activation
O=C(CCc1nnc2ccc(NCc3ccccc3Cl)nn12)NCC1CCN(C2CCCC2)C1 (configuration not stated) | -0.323% (inactive)
COC(=O)Cn1cc(/C=C/[N+](=O)[O-])c2ccccc21 | 1.03% (inactive)
CC1(C)COC(c2cccn2Cc2ccccc2Cl)=N1 | -0.0448% (inactive)
Cc1ccc(-n2ncc3c2CC(C)(C)CC3NC(=O)Cc2c(C)noc2C)cc1 (configuration not stated) | 1.06% (inactive)
CNc1[nH]ncc1[N+](=O)[O-] | -0.643% (inactive)
CCC1(C(=O)c2ccccc2)C(c2cccc([N+](=O)[O-])c2)C1(C(=O)OC)C(=O)OC (configuration not stated) | -0.612% (inactive)
Cc1c(C(=O)N2CCN(c3ccc(F)cc3)CC2)oc2c1C(=O)CCC2 | -0.061% (inactive)
Cc1cc(NC(=O)CN2C(=O)NC(C)(CCc3ccccc3)C2=O)no1 (configuration not stated) | -0.914% (inactive)
CCOC(=O)C(NC(=O)CC(C)C)(Nc1sc2c(c1C(N)=O)CCCC2)C(F)(F)F (configuration not stated) | 0.722% (inactive)
Cc1ccc(/C=C/C(=O)OCC(=O)NCc2ccc(Cl)cc2)o1 | -0.527% (inactive)
CCOCCn1[nH]c2ccccc2c1=O | -0.169% (inactive)
CC(C)CNC(=S)NNC(=O)c1ccccc1OC(F)F | 1.35% (inactive)
O=C1CCCc2nn(-c3ccccc3)nc21 | -0.0976% (inactive)
COc1cc(C(=O)NC2CCN(Cc3ccccc3)CC2)cc(Cl)c1OC(C)C | -0.406% (inactive)
CCn1ncc(CNC(=O)C2(C)CC2(Br)Br)c1C (configuration not stated) | -0.282% (inactive)
CCOC(=O)c1c(C)n(C)c2ccc(OC)c(NS(=O)(=O)CC)c12 | -0.135% (inactive)
O=C(NC(=S)Nc1ccc2oc(=O)ccc2c1)c1ccc(-c2cccc(Cl)c2Cl)o1 | 0.568% (inactive)
O=C(N/N=C/c1cccc(OCc2ccccc2)c1)c1ccc(Br)o1 | 0.285% (inactive)
CCc1ccc(OCC2c3cc(OC)c(OC)cc3CCN2C(C)=O)cc1 (configuration not stated) | 0.768% (inactive)
